In PubChem BioAssay (NCI) one finds growth data, which are given here for 37 molecules.

Molecules are shown by their SMILES. About 83,000 compounds went through this panel and 20% of them were active in at least one assay; those are over-represented in the sample as a whole.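 96-well plates, one dose, 48 hours. Percent growth reported; active if below 10.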 Unmarked numbers belong to inactive results. Activity calls are given as the source filed them.

In this assay the test system is MDA-MB-435 melanoma. The assay is described as follows: NCI-60 one-dose screen, 48 h (100 = growth as untreated, 0 = no growth, -100 = all killed). The following applies: 10 µM.
For the molecule `Nc1ccc(-c2cccs2)cc1NC(=O)c1ccc(CCCC(=O)Nc2ccc(C3CC3N)cc2)cc1` (configuration not stated), the growth is 20.6%. On to `CCCc1cn(CC(=O)Nc2nc3ccccc3s2)nn1`, for which the growth is 105%. Consider `O=C(CCCCCCC(=O)Nc1ccccc1)NO`, for which the growth was -22% (active). Regarding `O=[N+]([O-])c1ccc(/C(=C/c2ccccc2)[n+]2ccccc2)cc1`, the growth was 101%.

Turning to `Oc1cccc(-c2nc3sccn3c2-c2ccncn2)c1`, the growth is 46%.

For the molecule `COc1ccc(/C(=N\N)C(=O)c2ccccc2)cc1` (tested in a mixture with another compound), the growth was 92.7%. In the case of `COc1ccc(C(=O)N/N=C/c2cc(C(F)(F)F)ccc2Cl)cc1`, the growth is 91.1%. Take `OCC1OC2C(NC(=S)N2c2ccccc2)C(O)C1O` (configuration not stated): the growth is 98.3%.

On to `COc1cc2cc(Oc3ccc(NC(=O)Nc4cccc(C(F)(F)F)c4)cc3)c(C)nc2cc1OC`, for which the growth is 7.23% (active).

Take `Cc1c2c[n+](C(C)C)ccc2c(C)c2c1[nH]c1ccccc12`: the growth was 15.9%. Turning to `CC(=O)Nc1ccc(S(=O)(=O)c2ccnc3cc(Cl)ccc23)cc1`, the growth was 73.9%. Consider `CS(=O)(=O)c1nccc(-c2c(-c3cccc(OCCN4CCOCC4)c3)nc3sccn23)n1`, for which the growth was 98.4%. As for `COc1ccc(Cc2cnc(N)nc2N)cc1OC`, the growth was 107%. For the molecule `C=CCN(CC=C)C(=O)[C@H](CC)[C@@H]1CC[C@@H](C)[C@@H]([C@H](C)[C@@H](O)[C@@H](C)C(=O)[C@H](CC)C2O[C@]3(C=CC(=O)[C@]4(CC[C@@](C)([C@H]5CC[C@](O)(CC)[C@H](C)O5)O4)O3)[C@H](C)C[C@@H]2C)O1` (some centres not stated), the growth was 40.7%. Regarding `O=C1c2c(c(=O)[nH]c3ccccc23)CCN1Cc1ccccc1`, the growth was 110%. As for `COc1ccccc1-n1c(-c2csc(NC(C)=O)n2)n[nH]c1=S`, the figure is 85.3%; as for `Cc1ccc(NCCN(C)CC(C)O)c2c(=O)c3ccccc3sc12` (configuration not stated), 30%. As to `CCNCC(=O)Nc1ccc(C(=O)OCC)cc1`, the growth was 102%. As for `COC(=O)C1OC1c1cc([N+](=O)[O-])ccc1OC` (configuration not stated), the figure is 107%. Turning to `O=C1c2ccccc2C(=O)c2c1ccc1c(=O)n(-c3ccccc3C(F)(F)F)nnc21`, the growth is -89.5% (active).

On to `Nc1ccccc1NC(=O)c1ccc(CCCC(=O)Nc2ccc(C3CC3N)cc2)cc1` (configuration not stated), for which the growth is 18%. As to `C=CCn1c(SCC(=O)Nc2ccc(C(=O)/C=C/c3ccc(OC)cc3)cc2)nnc1-c1ccc(OC)c(OC)c1`, the growth is 86.7%. As for `CN1C(C(=O)Nc2ccccn2)=C(O)c2sc(Cl)cc2S1(=O)=O`, the growth was 97.6%. Consider `CC1/C=C/C=C/C=C/C=C/C=C/C=C/C=C/C(O[C@@H]2O[C@H](C)[C@H](O)[C@@H](O)[C@@H]2N)CC(O)C(C(=O)O)C(O)CC(=O)CC(O)CC(O)CC(O)CC(=O)CCCC(=O)CC(=O)OC1C(C)CC(C)C(O)CC(=O)c1ccc(N)cc1` (some centres not stated), for which the growth is -93% (active). For `CCN(CC)CC(=O)N(CC)c1ccc(C)c(Cl)c1` the value was 103%. For `NC(CSC(c1ccccc1)(c1ccccc1)c1cccc2ccccc12)C(=O)O` (configuration not stated), the growth is 90.9%. As for `O=C(CCn1cnc2c(cc(-c3ccccc3)n2-c2ccccc2)c1=O)Nc1ccc(F)cc1`, the growth is 85.2%. As to `COc1ccc(C(=O)CC(CC(=O)c2ccc(OC)cc2)c2c(C)nn(-c3ccccc3)c2Cl)cc1`, the growth was 91.9%.

As for `CCCN1CN2C(=O)N3CN(CCC)CN4C(=S)N(C1)C2C34` (configuration not stated), the growth was 106%. `NC1=NC(c2ccccc2)C2=C(N1)/C(=C/c1ccccc1)CCC2` (configuration not stated): the growth was 36.8%.

With `C[C@]12CC[C@@H]3c4ccc(O)cc4CC[C@H]3[C@@H]1CC[C@@H]2NS(=O)(=O)c1ccc(C(F)(F)F)cc1`, the growth is 22.3%. With `OCC1OC(n2cnc3c(NCc4ccco4)ncnc32)C(O)C1O` (configuration not stated), the growth is 17.2%. As to `COc1cc(C2CC(c3cc(Cl)c(C)cc3O)=NN2c2ccc(S(N)(=O)=O)cc2)cc(OC)c1OC` (configuration not stated), the growth is 20.9%. For the molecule `N=C1S/C(=C/c2ccc(-c3ccc4c(c3)C(=O)NC4=O)o2)C(=O)N1c1ccc(Br)cc1`, the growth was 39.1%.

As to `c1cnc2[nH]cc(-c3nc(-c4ccsc4)cs3)c2c1`, the growth was 98.3%. In the case of `Clc1nc2ccc(Br)cc2cc1-c1nc2ccccc2[nH]1`, the growth is 102%. On to `Nc1nc(Cl)nc2c1ncn2C1O[C@H](CO)[C@@H](O)[C@@H]1F` (some centres not stated), for which the growth was 41.5%.
